This is an account of results in PubChem BioAssay (NCATS).

Records with an inconclusive call do not appear. Active and inactive are the calls of the source. Calls follow the shape of the dose curve; as a rule, active = well fitted cell-killing curve with a large enough effect; inconclusive = small, poorly fitted or top-dose-only effect; inactive = flat fitted curve, though single readings scatter.
% is scaled to controls: 0 for no effect and ±100 for the full control effect; potency is read from the fitted curve at half-maximal effect.

The assay is described as follows: qHTS assay to identify small molecule inhibitors of chordoma cells - UCH-2 (AID 1259356). The settings on record: UCH-2 chordoma viability, CellTiter-Glo ATP luminescence, 48 h; series mostly up to 46.1 µM; activity change, negative = inhibition: at the top concentration. The text has this:
NIH Chemical Genomics Center [NCGC]
Chordoma is a rare and slow growing tumor that can occur anywhere along the spine, from the base of the skull to the tailbone. Current treatment options for chordoma is surgery and radiation therapy for those who are not candidates for surgery. But chordomas tend to return in the same location or surrounding areas of the original tumor after surgery and/or radiation. Chemotherapy can slow down the progression of the tumor. As chordoma is slow growing, the general cytotoxic agents that kill fast growing cells are ineffective, and some patients have been reported to respond to molecularly targeted drugs.
NCATS Pharmaceutical Collection (NPC) containing approximately 3000 clinically approved and investigational drugs were used to screen at 15 concentrations in a chordoma cell lines, UCH-2, to identify small molecule compounds that can inhibit chordoma cell growth.
NCGC Assay Protocol Summary:
Human chordoma cell line UCH-2 was dispensed at 800 per well in 4uL of culture medium into white solid bottom 1536-well plates (Corning Life Sciences, Corning, NY) using a Multidrop Combi (Thermo Scientific, Waltham, MA) dispenser. The assay plates were incubated at 37 C and 5% CO2 for an overnight, and then 23nL of compounds dissolved in DMSO and positive control were transferred using a Pintool station (Wako, San Diego, CA). Compound treatment was followed by the addition of 1uL of the combination compounds (1uM Auranofin, 500nM each of Camptothecin, Doxorubicin, Rubitecan, and Topotecan) and assay medium to each well of the assay plates using Flying Reagent Dispenser (FRD, Aurora Discovery, San Diego, CA). The assay plates were incubated at 37 C and 5% CO2 for 48hr. Then 5uL of CellTiter-Glo reagent (Promega Corporation, Madison, WI) was added to each well of the assay plates using FRD. After 30min incubation at room temperature, the luminescence signal was quantified using a ViewLux plate reader (PerkinElmer, Shelton, CT).
Turning to `CCCCCCCCCC(CC)c1ccc(S(=O)(=O)O)cc1` (configuration not stated), the “activity change, negative = inhibition” value is 1.16% (inactive).
On the same count and under the same terms, the same measure for `CCCN1CCC[C@H](c2cccc(O)c2)C1`: -0.501% (inactive); for `O=C(O)C(Cl)Cl`: 16.3% (inactive).
For the molecule `CC(Cc1ccc(O)cc1)NCC(O)c1cc(O)cc(O)c1` (configuration not stated), the “activity change, negative = inhibition” value was 5.33% (inactive).
Take `COC(C)(C)CCCC(C)C/C=C/C(C)=C/C(=O)OC(C)C` (configuration not stated): the “activity change, negative = inhibition” value is -0.456% (inactive).
With `CN(C)[C@@H]1C(=O)C(C(N)=O)=C(O)[C@@]2(O)C(=O)C3=C(O)c4c(O)cccc4[C@@](C)(O)[C@H]3[C@H](O)[C@@H]12`, the Potency result was “inactive”.
As for `Cc1cc(O)ccc1Cl`, the “activity change, negative = inhibition” value was 11.1% (inactive).
Regarding `COC(=O)c1cncn1C(C)c1ccccc1` (configuration not stated), the “activity change, negative = inhibition” value is -1.23% (inactive).
As for `CC(C)NC(C)Cc1ccc(I)cc1` (configuration not stated), the “activity change, negative = inhibition” value was 1.61% (inactive).
With `O=[N+]([O-])c1ccc([As](=O)(O)O)cc1`, the “activity change, negative = inhibition” value was 1.03% (inactive).
With `CC(=O)[O][Hg][c]1ccccc1`, the Potency is 2590 nM (active).
Regarding `C[C@]12CCC(=O)C(O)=C1CC[C@@H]1[C@H]3CCC(=O)[C@@]3(C)CC[C@@H]12`, the “activity change, negative = inhibition” value is 2.7% (inactive).
Regarding `CN[C@@H]1C[C@@H](c2ccc(Cl)c(Cl)c2)c2ccccc21`, the “activity change, negative = inhibition” value was -7.04% (inactive).
Turning to `CN[C@@H](C)[C@H](O)c1ccccc1`, the “activity change, negative = inhibition” value is 0.647% (inactive).
The same measure, in the same setting: the same measure for `C[N+](C)(C)CC(=O)O`: 16.1% (inactive).
Consider `NC1=NC(=O)N2CC12` (configuration not stated), for which the “activity change, negative = inhibition” value is 5.76% (inactive).
Turning to `O=[N+]([O-])/N=C1\NCCN1Cc1ccc(Cl)nc1`, the “activity change, negative = inhibition” value was -28.6% (inactive).
Turning to `CCCCc1ccc(C(=O)O)nc1`, the “activity change, negative = inhibition” value was 5.55% (inactive).
On to `C[C@]12N[C@H](Cc3ccccc31)c1ccccc12`, for which the “activity change, negative = inhibition” value is 1.88% (inactive).
As for `CCCCCCCCCCCCCCCC[N+](C)(C)C`, the “activity change, negative = inhibition” value was 1.75% (inactive).
For the molecule `c1ccc(C2(c3ccccc3)CC2C2=NCCN2)cc1` (configuration not stated), the “activity change, negative = inhibition” value is -14.7% (inactive).
For `O=C1C(I)=CC(=C(c2cc(I)c(O)c(I)c2)c2ccccc2C(=O)O)C=C1I`, the “activity change, negative = inhibition” value was 12.4% (inactive).
In the case of `NC(=O)CN1CC(O)CC1=O` (configuration not stated), the “activity change, negative = inhibition” value is 6.2% (inactive).
Regarding `O=C(O)COc1ccccc1`, the “activity change, negative = inhibition” value is -1.06% (inactive).
For the molecule `Cc1ccc(Cl)c(O)c1`, the “activity change, negative = inhibition” value was 3.76% (inactive).
Regarding `CC[N+]1(CCOC(=O)C(O)(c2ccccc2)c2ccccc2)CCCCC1`, the “activity change, negative = inhibition” value is 0.784% (inactive).
Turning to `C1CCC(NC2CCCCC2)CC1`, the “activity change, negative = inhibition” value was 0.101% (inactive).
